Consider 23 compounds from PubChem BioAssay (EPA / NIEHS).

Usually AC50 stands for the midpoint of the concentration-response curve, whichever way the signal moves.

Assay [1] is described as follows: APR_HepG2_CellCycleArrest_24hr: Apredica 24-hour HepG2 Assay for Cell Cycle Arrest (AID 2282905).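 Further: cell cycle arrest scored as ratio of 2N to 4N nuclear DNA content.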 Particulars: imaging, actives raise or lower the signal. The method, boiled down:
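After 24 h exposure at 0.39–200 uM in 0.5% DMSO, fixed cells received Hoechst 33342 staining. Imaging quantified per-nucleus DNA content; gain or loss fitted against DMSO controls.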

Assay [2] can be described thus: APR_HepG2_NuclearSize_24hr: Apredica 24-hour HepG2 Assay for Nuclear Size (AID 2282907). Conditions: high-content imaging, actives raise or lower the signal. The method in brief: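 Nuclear size from Hoechst 33342-stained, formaldehyde-fixed HepG2 nuclei imaged by high-content microscopy, after 24 h dosing at ten concentrations from 0.39 to 200 uM in 0.5% DMSO; gain or loss relative to DMSO baseline.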

Assay [3] is described as follows: APR_HepG2_CellLoss_24hr: Apredica 24-hour HepG2 Assay for Cell Loss (AID 2282908).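 On AC50: fit in both directions so a hit may be cell loss or gain.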 Conditions: high-content imaging. The method, boiled down:
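Nuclei stained with Hoechst 33342 after formaldehyde fixation (3.7%) were imaged at 20x to count cells. Exposure lasted 24 hr, at ten concentrations from 0.39 to 200 uM in duplicate, with 0.5% v/v DMSO. Fit bidirectional, relative to DMSO.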

Assay [4] can be described thus: APR_HepG2_MicrotubuleCSK_24hr: Apredica 24-hour HepG2 Assay for Microtubule CSK Stabilty (AID 2282909). Particulars: HepG2 microtubule cytoskeleton imaging, actives raise or lower the signal. The method in brief:
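Fixed HepG2 cells were stained for alpha-tubulin and imaged after 24 hr exposure to ten concentrations spanning 0.39–200 uM in 0.5% DMSO. Signal change was fitted in both directions relative to DMSO; taxol was the positive control.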

Assay [5] can be described thus: APR_HepG2_MitoticArrest_24hr: Apredica 24-hour HepG2 Assay for Mitotic Arrest (AID 2282910). Particulars: high-content imaging, actives raise or lower the signal. The method in brief:
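HepG2, 24 hr dosing, 0.39–200 uM, 0.5% DMSO final. Formaldehyde-fixed, Triton-permeabilised, anti-phospho-histone H3 plus Hoechst. ArrayScan imaging at 20x; bidirectional fit vs DMSO baseline.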

Assay [6] can be described thus: APR_HepG2_MitoMembPot_24hr: Apredica 24-hour HepG2 Assay for Mitochondrial Membrane Potential (AID 2282911). Particulars: imaging, actives raise or lower the signal. The method, boiled down: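 Mitochondrial dye uptake (MitoTracker Red CMXRos, 250 nM, 30 min pre-fixation) in HepG2 after 24 hr compound exposure, 0.39–200 uM; ArrayScan images at 20x, activity fitted in both directions relative to DMSO.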

Assay [7] in a line: APR_HepG2_MitoMass_24hr: Apredica 24-hour HepG2 Assay for Mitochondrial Mass (AID 2282912). Particulars: high-content imaging, actives raise or lower the signal. The method in brief: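 Endpoint is MitoTracker Red CMXRos (250 nM, 30 min, pre-fixation) intensity from 20x high-content imaging, nuclei located by Hoechst. Human HepG2 cells received ten concentrations from 0.39 to 200 uM in 0.5% DMSO for 24 hr, duplicate wells. Bidirectional fit relative to DMSO.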

Assay [8] can be described thus: APR_HepG2_CellCycleArrest_72hr: Apredica 72-hour HepG2 Assay for Cell Cycle Arrest (AID 2282914). Conditions: high-content imaging, actives raise or lower the signal. The method in brief:
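Using multiplexed high-content imaging, HepG2 nuclei stained with Hoechst 33342 (2 ug/mL) were analysed for DNA content after fixation and permeabilization. Treatment lasted 72 hr across 0.39–200 uM in duplicate with final DMSO 0.5% v/v; DMSO served as negative control.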

Assay [9] can be described thus: APR_HepG2_CellLoss_72hr: Apredica 72-hour HepG2 Assay for Cell Loss (AID 2282915). Particulars: high-content imaging. The method in brief:
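HepG2 cells exposed 72 h to compound at 0.39–200 uM (10 concentrations, duplicate) in 0.5% DMSO. Fixed with 3.7% formaldehyde and Hoechst 33342-stained. Imaged at 20x; nuclear count gives cell number, fitted bidirectionally versus DMSO.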

The nature of assay [10]: APR_HepG2_p53Act_24hr: Apredica 24-hour HepG2 Assay for p53 Activation (AID 2282913).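 Further: p53 protein immunofluorescence averaged per cell in HepG2 with Hoechst nuclei.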 Conditions: high-content imaging, actives raise or lower the signal. The method in brief:
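Following 24 hr dosing of HepG2 at 0.39–200 uM, the cells undergo formaldehyde fixation, Triton permeabilization and multiplexed antibody labeling that includes p53 (Cy5). Signal from the imaging is referenced to DMSO solvent controls.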

Activity calls are given as the source filed them. How the source made its calls: active means hit-call score of the fitted dose curve at least 0.9, where 1 is the maximum; inactive means score below 0.9.

Take `CC(C)OC(=O)C(C)(C)Oc1ccc(C(=O)c2ccc(Cl)cc2)cc1`: the result in [1], in assay [2], in assay [3], in assay [4], in [5] and in [6] was inactive. Moreover, in assay [7], the result was inactive. In addition, the half-maximal activity concentration (AC50) is 100 µM (active) in assay [8] and 103 µM (active) in assay [9].

Regarding `O=C(O)CC(O)(CC(=O)O)C(=O)O`, the call in [1], in assay [2], in [4], in assay [5], in [6] and in [7] was inactive. Also, the compound was classed as inactive in [10], in [8] and in assay [9].

On to `CCc1nc(N)nc(N)c1-c1ccc(Cl)cc1`, for which the call in [1], in assay [2], in assay [4], in assay [5], in assay [6] and in [7] was inactive. For the same compound, in [10], the outcome was inactive. Also, the concentration at half-maximal activity (AC50) in assay [8] was 100 µM (active); in assay [9] it was 80.2 µM (active).

Take `Cc1c(C)c2c(c(C)c1O)CCC(C)(COc1ccc(CC3SC(=O)NC3=O)cc1)O2` (stereo not given): the AC50 in [1] is 75.7 µM (active); in assay [4] it was 122 µM (active); in assay [6], 96.5 µM (active); in assay [9], 83.8 µM (active). The result in [2], in assay [5], in [7], in assay [10] and in assay [8] was inactive.

As to `O=Cc1ccccc1C=O`, the compound was classed as inactive in assay [1], in assay [2], in [3], in assay [4], in [5] and in assay [6]. Besides, the result in assay [7], in assay [8] and in [9] was inactive.

Consider `CC(C)COC(=O)CCCCC(=O)OCC(C)C`, for which the outcome in [1], in [2], in [3], in [4], in assay [5] and in [6] was inactive. Moreover, the compound was called inactive in assay [7], in [8] and in assay [9].

As to `O=NO`, the compound was classed as inactive in assay [1], in assay [2], in assay [3], in assay [4], in assay [5] and in assay [6]. Also, the call in [7], in [8] and in assay [9] was inactive.

As to `CCCCCCCCCCCCCCOS(=O)(=O)O`, the AC50 in [1] is 110 µM (active); in [5], 109 µM (active); in [10], 100 µM (active); in [9], 110 µM (active). The compound was called inactive in assay [2], in assay [4], in assay [6], in assay [7] and in assay [8].

With `O=C(O)c1cccnc1`, the call in assay [1], in assay [2], in [3], in assay [4], in [5] and in [6] was inactive. Besides, the result in assay [7], in assay [8] and in [9] was inactive.

On to `CC1=C(C)S(=O)(=O)CCS1(=O)=O`, for which the result in assay [1], in assay [2], in assay [4], in assay [5], in [6] and in assay [7] was inactive. In addition, in assay [10], the outcome was inactive. For the same compound, the AC50 in [8] was 42.8 µM (active); in assay [9], 37.4 µM (active).

With `Cc1ccc(-c2cc(C(F)(F)F)nn2-c2ccc(S(N)(=O)=O)cc2)cc1`, the compound was classed as inactive in assay [1], in [4] and in [6]. The AC50 was 118 µM (active) in [2]; 66.7 µM (active) in assay [3]; 53.2 µM (active) in [5]; 64 µM (active) in [7]; 28.6 µM (active) in assay [8]; 40.8 µM (active) in assay [9].

For `CCCCC(CC)COC(=O)CCCCCCCC(=O)OCC(CC)CCCC` (stereo not given), the call in assay [1], in assay [2], in [4], in assay [5], in assay [6] and in assay [7] was inactive. Moreover, the compound was classed as inactive in assay [10], in assay [8] and in [9].

Take `CCCCCCC(CCCCCCCCCCC(=O)OCC(COC(C)=O)OC(C)=O)OC(C)=O` (stereo not given): the compound was classed as inactive in assay [1], in assay [2], in assay [4], in assay [5], in [6] and in assay [7]. The result in [10], in [8] and in [9] was inactive.

With `C#CC(O)C(CC)CCCC` (stereo not given), the outcome in [1], in assay [2], in [3], in assay [4], in assay [5] and in assay [6] was inactive. Also, the outcome in assay [7], in [8] and in assay [9] was inactive.

With `N[C@@H](Cc1c[nH]c2ccccc12)C(=O)O`, the compound was classed as inactive in assay [1], in assay [2], in assay [3], in assay [4], in assay [5] and in [6]. Further, the result in [7], in assay [8] and in [9] was inactive.

Take `CCCCCCC(C=O)=Cc1ccccc1`: the call in [1], in assay [2], in assay [3], in assay [4], in [5] and in assay [6] was inactive. The AC50 in assay [7] is 53.5 µM (active); in [8] it was 57 µM (active); in assay [9] it was 50.2 µM (active).

Turning to `CC(=O)CC(c1ccccc1)c1c(O)c2ccccc2oc1=O` (stereo not given), the compound was called inactive in assay [1], in [2], in [3], in assay [4], in [5] and in assay [6]. The call in assay [7], in assay [8] and in assay [9] was inactive.

Turning to `OCC(O)CO`, the compound was classed as inactive in [1], in assay [2], in assay [4], in assay [5], in [6] and in assay [7]. In addition, the compound was called inactive in assay [8] and in [9]. The AC50 in assay [10] is 0.0391 µM (active).

As for `O=C1O[C@H]([C@H](O)CO)C(O)=C1O`, the outcome in assay [1], in assay [2], in assay [4], in assay [5], in assay [6] and in [7] was inactive. Also, the compound was called inactive in assay [10], in assay [8] and in assay [9].

For the compound `CCCC[C@H]1CN(CC2CCOCC2)C(=O)OC12CCN(C1(C)CCN(C(=O)c3c(C)ncnc3C)CC1)CC2`, the outcome in [1], in [2], in assay [4], in assay [5], in [6] and in assay [7] was inactive. Besides, the outcome in assay [10], in assay [8] and in assay [9] was inactive.

As to `c1ccc2occc2c1`, the outcome in assay [1], in assay [2], in [4], in assay [5], in assay [6] and in [7] was inactive. The call in assay [10], in assay [8] and in assay [9] was inactive.

`CC(=O)OC1CC(C)OC(C)O1` (stereo not given): the outcome in [1], in [2], in assay [4], in [5], in assay [6] and in assay [7] was inactive. Moreover, the compound was classed as inactive in assay [8] and in assay [9].

`CCCCOC(=O)CCCCC(=O)OCCCC`: the result in [1], in [2], in assay [4], in assay [5], in assay [6] and in [7] was inactive. Further, the compound was called inactive in assay [8] and in assay [9].
